{"source": "the supplement of paper PMC9262897", "about": "“Low-cost anti-mycobacterial drug discovery using engineered E. coli” (Nature Communications, 2022)", "note": "Counter-ions that a name gives are not always drawn. ± gives the standard deviation of the averaged measurements.", "data": [{"test_system": "E. coli TESEC Mtb DapB", "test": "growth (OD600 after 10 h); higher = more growth (less inhibition)", "details": "arabinose induction (level): High; compound 0.1 mM; raw OD600 reference: median of DMSO wells […], cell-free background 0.041", "procedure": "(§1)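 TESEC E. coli strains in which the native enzyme is deleted and replaced by arabinose-inducible Mtb Asd, DapB, CysH or TrpD, each grown in its selective medium. Strains were screened against the Prestwick library at 0.1 mM and 1% DMSO in 384-well format at low and high arabinose induction. Growth is read as OD600 after 10 h in triplicate.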", "values": [{"compound": "NC(=O)C[S+]([O-])C(c1ccccc1)c1ccccc1", "note": "(stereo not given) [Modafinil]", "growth": "0.191 ± 0.013"}, {"compound": "CCn1cc(C(=O)O)c(=O)c2cc3c(cc21)OCO3", "note": "[Oxolinic acid]", "growth": "0.194 ± 0.0098"}, {"compound": "C[C@]12CC[C@H](O)C[C@H]1CC[C@@H]1[C@@H]2CC[C@]2(C)[C@@H](C3=CC(=O)OC3)CC[C@]12O", "note": "[Digitoxigenin]", "growth": "0.165 ± 0.0087"}, {"compound": "CN1C[C@H](C(=O)N[C@]2(C)O[C@@]3(O)[C@@H]4CCCN4C(=O)[C@H](Cc4ccccc4)N3C2=O)C[C@@H]2c3cccc4[nH]cc(c34)C[C@H]21", "note": "[Dihydroergotamine tartrate]", "growth": "0.119 ± 0.018"}, {"compound": "CC1C=CC=CCCC=CC=CC=CC=CC(OC2OC(C)C(O)C(N)C2O)CC2OC(O)(CC(O)C(O)CCC(O)CC(O)CC(O)CC(=O)OC(C)C(C)C1O)CC(O)C2C(=O)O", "note": "(stereo not given) [Nystatine]", "growth": "0.295 ± 0.013"}, {"compound": "C=CCC1(CC(C)C)C(=O)NC(=O)NC1=O", "note": "[Butalbital]", "growth": "0.218 ± 0.021"}, {"compound": "CCNCC(O)c1cccc(O)c1", "note": "(stereo not given) [Etilefrine hydrochloride]", "growth": "0.205 ± 0.0026"}, {"compound": "CC(C)C[C@H]1C(=O)N2CCC[C@H]2[C@]2(O)O[C@](NC(=O)[C@@H]3C=C4c5cccc6[nH]c(Br)c(c56)C[C@H]4N(C)C3)(C(C)C)C(=O)N12", "note": "[Bromocryptine mesylate]", "growth": "0.236 ± 0.07"}, {"compound": "Fc1ccc(C(OCCN2CCN(CCCc3ccccc3)CC2)c2ccc(F)cc2)cc1", "growth": "0.0461 ± 0.00026"}, {"compound": "CN(C)[C@@H]1C(=O)C(C(N)=O)=C(O)[C@@]2(O)C(=O)C3=C(O)c4c(O)ccc(Cl)c4[C@@](C)(O)[C@H]3C[C@@H]12", "note": "[Chlortetracycline hydrochloride]", "growth": "0.0465 ± 0.0014"}, {"compound": "CC(C)[N+](C)(CCC(C(N)=O)(c1ccccc1)c1ccccc1)C(C)C", "note": "[Isopropamide iodide]", "growth": "0.211 ± 0.025"}, {"compound": "C[N+]1(C)CCCC(OC(=O)C(O)(c2ccccc2)c2ccccc2)C1", "note": "(stereo not given) [Mepenzolate bromide]", "growth": "0.188 ± 0.0063"}, {"compound": "CC[C@@H](CO)NC(=O)[C@@H]1C=C2c3cccc4[nH]cc(c34)C[C@H]2N(C)C1", "note": "[Methylergometrine maleate]", "growth": "0.129 ± 0.028"}, {"compound": "O=C(CCCN1CCC2(CC1)C(=O)NCN2c1ccccc1)c1ccc(F)cc1", "note": "[Spiperone]", "growth": "0.188 ± 0.013"}, {"compound": "C[C@]12COC(=O)C[C@@H]1CC[C@@H]1[C@@H]2CC[C@@]2(C)[C@H]1CC[C@]2(C)O", "note": "[Oxandrolone]", "growth": "0.14 ± 0.0074"}, {"compound": "C[C@]12C/C(=C/O)C(=O)C[C@@H]1CC[C@@H]1[C@@H]2CC[C@@]2(C)[C@H]1CC[C@]2(C)O", "note": "[Oxymetholone]", "growth": "0.158 ± 0.013"}, {"compound": "CC(C)(C)NCC(O)c1ccccc1Cl", "note": "(stereo not given) [Tulobuterol]", "growth": "0.181 ± 0.017"}, {"compound": "C=C(C)[C@@H]1[C@H]2OC(=O)[C@@H]1[C@]1(O)C[C@H]3O[C@]34C(=O)O[C@H]2[C@]14C", "note": "[Picrotoxinin]", "growth": "0.197 ± 0.0075"}, {"compound": "COc1ccc(CCN2CCC(Nc3nc4ccccc4n3Cc3ccc(F)cc3)CC2)cc1", "note": "[Astemizole]", "growth": "0.04653 ± 0.00032"}, {"compound": "O=c1c2ccccc2[se]n1-c1ccccc1", "note": "[Ebselen]", "growth": "0.22 ± 0.027"}]}, {"test_system": "E. coli TESEC Mtb DapB", "test": "growth (OD600 after 10 h); higher = more growth (less inhibition)", "details": "arabinose induction (level): Low; compound 0.1 mM; raw OD600 reference: median of DMSO wells 0.227, cell-free background 0.041", "procedure": "as §1", "values": [{"compound": "NC(=O)C[S+]([O-])C(c1ccccc1)c1ccccc1", "note": "(stereo not given) [Modafinil]", "growth": "0.199 ± 0.017"}, {"compound": "CCn1cc(C(=O)O)c(=O)c2cc3c(cc21)OCO3", "note": "[Oxolinic acid]", "growth": "0.208 ± 0.054"}, {"compound": "C[C@]12CC[C@H](O)C[C@H]1CC[C@@H]1[C@@H]2CC[C@]2(C)[C@@H](C3=CC(=O)OC3)CC[C@]12O", "note": "[Digitoxigenin]", "growth": "0.171 ± 0.003"}, {"compound": "CN1C[C@H](C(=O)N[C@]2(C)O[C@@]3(O)[C@@H]4CCCN4C(=O)[C@H](Cc4ccccc4)N3C2=O)C[C@@H]2c3cccc4[nH]cc(c34)C[C@H]21", "note": "[Dihydroergotamine tartrate]", "growth": "0.161 ± 0.014"}, {"compound": "CC1C=CC=CCCC=CC=CC=CC=CC(OC2OC(C)C(O)C(N)C2O)CC2OC(O)(CC(O)C(O)CCC(O)CC(O)CC(O)CC(=O)OC(C)C(C)C1O)CC(O)C2C(=O)O", "note": "(stereo not given) [Nystatine]", "growth": "0.269 ± 0.051"}, {"compound": "C=CCC1(CC(C)C)C(=O)NC(=O)NC1=O", "note": "[Butalbital]", "growth": "0.24 ± 0.015"}, {"compound": "CCNCC(O)c1cccc(O)c1", "note": "(stereo not given) [Etilefrine hydrochloride]", "growth": "0.224 ± 0.035"}, {"compound": "CC(C)C[C@H]1C(=O)N2CCC[C@H]2[C@]2(O)O[C@](NC(=O)[C@@H]3C=C4c5cccc6[nH]c(Br)c(c56)C[C@H]4N(C)C3)(C(C)C)C(=O)N12", "note": "[Bromocryptine mesylate]", "growth": "0.229 ± 0.018"}, {"compound": "Fc1ccc(C(OCCN2CCN(CCCc3ccccc3)CC2)c2ccc(F)cc2)cc1", "growth": "0.0459 ± 0.00085"}, {"compound": "CN(C)[C@@H]1C(=O)C(C(N)=O)=C(O)[C@@]2(O)C(=O)C3=C(O)c4c(O)ccc(Cl)c4[C@@](C)(O)[C@H]3C[C@@H]12", "note": "[Chlortetracycline hydrochloride]", "growth": "0.0507 ± 0.0031"}, {"compound": "CC(C)[N+](C)(CCC(C(N)=O)(c1ccccc1)c1ccccc1)C(C)C", "note": "[Isopropamide iodide]", "growth": "0.201 ± 0.0096"}, {"compound": "C[N+]1(C)CCCC(OC(=O)C(O)(c2ccccc2)c2ccccc2)C1", "note": "(stereo not given) [Mepenzolate bromide]", "growth": "0.226 ± 0.009"}, {"compound": "CC[C@@H](CO)NC(=O)[C@@H]1C=C2c3cccc4[nH]cc(c34)C[C@H]2N(C)C1", "note": "[Methylergometrine maleate]", "growth": "0.156 ± 0.057"}, {"compound": "O=C(CCCN1CCC2(CC1)C(=O)NCN2c1ccccc1)c1ccc(F)cc1", "note": "[Spiperone]", "growth": "0.218 ± 0.038"}, {"compound": "C[C@]12COC(=O)C[C@@H]1CC[C@@H]1[C@@H]2CC[C@@]2(C)[C@H]1CC[C@]2(C)O", "note": "[Oxandrolone]", "growth": "0.154 ± 0.015"}, {"compound": "C[C@]12C/C(=C/O)C(=O)C[C@@H]1CC[C@@H]1[C@@H]2CC[C@@]2(C)[C@H]1CC[C@]2(C)O", "note": "[Oxymetholone]", "growth": "0.194 ± 0.019"}, {"compound": "CC(C)(C)NCC(O)c1ccccc1Cl", "note": "(stereo not given) [Tulobuterol]", "growth": "0.21 ± 0.016"}, {"compound": "C=C(C)[C@@H]1[C@H]2OC(=O)[C@@H]1[C@]1(O)C[C@H]3O[C@]34C(=O)O[C@H]2[C@]14C", "note": "[Picrotoxinin]", "growth": "0.216 ± 0.0066"}, {"compound": "COc1ccc(CCN2CCC(Nc3nc4ccccc4n3Cc3ccc(F)cc3)CC2)cc1", "note": "[Astemizole]", "growth": "0.0845 ± 0.059"}, {"compound": "O=c1c2ccccc2[se]n1-c1ccccc1", "note": "[Ebselen]", "growth": "0.249 ± 0.014"}]}]}
